Seven compounds from PubChem BioAssay (NCATS) can be followed below.

Molecules are shown by their SMILES. Results filed as inconclusive are left out. Active and inactive are the calls of the source. Calls follow the shape of the dose curve; as a rule, active = well fitted inhibition curve with a large enough effect; inconclusive = small, poorly fitted or top-dose-only effect; inactive = no such curve, though single readings can be large or run the other way.
% is scaled to controls: 0 for no effect and ±100 for the full control effect.

This test relates to Zika virus NS2B-NS3 protease (linked construct). The test can be described thus: Primary screen NINDS Rhodamine qHTS for Zika virus inhibitors (AID 1347160). Also: nearly all actives have a fitted effect of over 55% in size. The conditions noted are these: purified NS2B-NS3 protease, Rhodamine110 substrate fluorescence; series mostly up to 57.1 µM; activity change, negative = inhibition: at the top concentration. The method, boiled down: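 Purified NS2B-NS3 protease with the NS2B hydrophilic domain joined by a flexible linker (25 nM) in 10 mM Tris-HCl pH 8.0, 0.01% Tween 20, preincubated 15 min at RT with compound; Rhodamine110 peptide substrate 1.5 µM; fluorescence change over 15 min; 4-parameter Hill fit.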
In the case of `C[C@H]1CC[C@@]2(OC1)O[C@H]1CC3C4CC[C@H]5C[C@@H](O)CC[C@]5(C)C4=CC(=O)[C@]3(C)[C@H]1[C@@H]2C` (some centres not stated), the “activity change, negative = inhibition” value was -0.541% [at 33.1 µM] (inactive).
As to `CC(C)Nc1nc(Nc2ccccc2)nc(-c2ccccc2)n1`, the outcome was inactive.
Consider `Cc1cccc(N2CCN(C(=O)c3cc(S(=O)(=O)N(C)C)ccc3N3CCCC3)CC2)c1C`, for which the “activity change, negative = inhibition” value is 1.33% (inactive).
With `O=C(Nc1cccc2cccnc12)c1ccc(N2C(=O)[C@@H]3C4C=CC(C4)[C@@H]3C2=O)cc1`, the “activity change, negative = inhibition” value was 14.6% (inactive).
In the case of `CN(C)CC#CCCC(=O)C(O)(c1ccccc1)C1CCC1` (configuration not stated), the “activity change, negative = inhibition” value is 28.9% (inactive).
The same measure, in the same setting: the same measure for `C/C=C(/C)C(=O)OC1C=C2C3C(C)C(C)C(OC(=O)C(C)C(C)O)CC3(C)CCC2(C)C2(C)CC(OC(C)=O)C3C(C)(C)C(O)C(=O)CC3(C)C12` (configuration not stated): -9.77% [at 15.1 µM] (inactive); for `CCS(=O)c1nc(-c2cccc(OCc3ccccc3)c2)cc(C(F)(F)F)n1` (configuration not stated): -16.6% (inactive).
